The values below come from PubChem BioAssay (NCATS).

Inconclusive results are not listed. Activity calls are given as the source filed them. Calls follow the shape of the dose curve; as a rule, active = well fitted curve in the direction sought with a large enough effect; inconclusive = small, poorly fitted or top-dose-only effect, or another doubt; inactive = no such curve, though single readings can be large; an effect the other way counts as inactive or inconclusive.

Test [1] concerns the target Glutathione peroxidase 1 (Homo sapiens) (UniProt P07203). Put plainly: Primary qHTS Assay for Inhibitors of Recombinant Selenoprotein Glutathione Peroxidase 1 (GPX1) (AID 1845191). Also: nearly all actives have a fitted effect of over 65% in size. As to activity, negative = inhibition: % is scaled to controls: 0 for no effect and ±100 for the full control effect. The gist of the method:
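10 nM GPX1 + cpd, 30 min RT; start w/ 1 mM GSH, 0.5 mM cumene hydroperoxide, 0.5 mM NADPH, 100 nM GR, 0.01% BSA; buffer 50 mM Tris-HCl pH 7.5, 2 mM EDTA, 150 mM NaCl; Fl 340/450, 0 & 15 min.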

Test [2] deals with Phospholipid hydroperoxide glutathione peroxidase GPX4 (Homo sapiens) (UniProt P36969). Put plainly: Primary qHTS Assay for Inhibitors of Recombinant Selenoprotein Glutathione Peroxidase 4 (GPX4) (AID 1845192). Also: series mostly up to about 50 µM; % is scaled to controls: 0 for no effect and ±100 for the full control effect; nearly all actives have a fitted effect of over 65% in size. The gist of the method: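 NADPH consumption, followed by fluorescence at 340/450 nm between 0 and 15 min, reports GPX4 activity via coupled glutathione reductase (100 nM). Enzyme 200 nM was pre-exposed to compound 30 min; 0.5 mM cumene hydroperoxide and 1 mM GSH served as substrates.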
Chain of Phospholipid hydroperoxide glutathione peroxidase GPX4 (Homo sapiens) (P36969 whole entry, looked up): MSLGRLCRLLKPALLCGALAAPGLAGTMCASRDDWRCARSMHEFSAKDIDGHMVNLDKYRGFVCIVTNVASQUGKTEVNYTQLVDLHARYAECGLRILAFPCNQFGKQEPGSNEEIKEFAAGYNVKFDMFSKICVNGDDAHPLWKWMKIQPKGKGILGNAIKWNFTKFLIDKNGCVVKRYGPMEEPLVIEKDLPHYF

Test [3] has as its target Luciferin 4-monooxygenase (Photinus pyralis) (UniProt P08659). Put plainly: Primary firefly luciferase (FLuc) qHTS assay for identification of artifact compounds. (AID 1845220). Also: nearly all actives have a fitted effect of over 60% in size.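 As to activity change, negative = inhibition: series mostly up to about 54 µM; plate controls were DMSO vehicle for no effect and no enzyme for full effect.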 The gist of the method: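 FLuc 10 nM; luciferin 10 uM; ATP 10 uM; Tris-acetate pH 7.6, Mg-acetate 10 mM; 15 min RT preincubation; 5 min reaction; luminescence.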
Test [4] can be described thus: Primary fluorescence-based thiol-reactive (MSTI) qHTS assay for identification of artifact compounds. (AID 1845221). Also: nearly all actives have a fitted effect of over 65% in size. Also: potency is read from the fitted curve at half-maximal effect.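 As to activity change, negative = thiol reactive: series mostly up to about 54 µM; thiol-reactive compounds lower the probe fluorescence signal.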 In a few lines:
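Reactivity toward the thiol probe MSTI (4 uM) is scored by fluorescence at Ex/Em 525/598 nm after 1 h at room temperature. Acetyl-MSTI and MSTI define the activity scale.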
On the technique in general: qHTS replaces the single test concentration by a dilution series.

The test system of test [5] is Nanoluciferase (engineered Oplophorus gracilirostris luciferase). The test is described as follows: Primary Nanoluciferase (NLuc) qHTS assay for identification of artifact compounds. (AID 1845222).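 Also: NLuc secreted into diluted conditioned medium of S16 cells; series mostly up to about 54 µM; 0% = DMSO and -100% = no enzyme.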 The gist of the method: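 NLuc from S16 cell medium (1:55) plus test compounds, 15 min, room temperature. Luminescence after Nano-Glo (1:100) addition, 5 min.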
A short description of test [6]: Primary redox qHTS assay for identification of artifact compounds. (AID 1845223).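 Also: 0% = DMSO and 100% = reference compound.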 The gist of the method:
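Amplex Red (25 uM) and HRP (250 mU/mL) in HBSS, with compounds for 15 min, then 250 uM DTT for 30 min, room temperature, dark. Fluorescence 525/598 nm read; normalized to DMSO and 10 uM DA3003; Hill fit.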

Chain of Glutathione peroxidase 1 (Homo sapiens) (P07203 whole entry, looked up): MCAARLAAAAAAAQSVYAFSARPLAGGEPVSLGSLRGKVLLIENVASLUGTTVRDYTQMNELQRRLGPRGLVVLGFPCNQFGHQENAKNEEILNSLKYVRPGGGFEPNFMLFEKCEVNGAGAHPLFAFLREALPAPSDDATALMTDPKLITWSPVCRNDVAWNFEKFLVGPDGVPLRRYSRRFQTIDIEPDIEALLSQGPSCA

In the case of `O=C(c1c(F)ccc(NS(=O)(=O)N2CC[C@@H](F)C2)c1F)c1c[nH]c2ncc(-c3cnc(C4CC4)nc3)cc12`, the Potency result in test [1], in test [2], in test [3], in test [4], in test [5] and in test [6] was “inactive” each time.

Regarding `COc1ccccc1N1CCN(CC[C@@](C)(C(=O)C2CCCCC2)c2ccccc2)CC1`, the Potency result in test [1], in test [2], in test [3], in test [4], in test [5] and in test [6] was “inactive” in each case.

With `Cc1ccc(OC[C@H](O)[C@H](C)NC(C)C)c2c1CCC2`, the Potency result in test [1], in test [2], in test [3], in test [4], in test [5] and in test [6] was “inactive” throughout.

Turning to `C[C@@H]1O[C@@H](O[C@H]2[C@H](OC(=O)[C@]34CCC(C)(C)C[C@H]3C3=CCC5[C@@]6(C)C[C@H](O)[C@H](O[C@@H]7O[C@H](CO)[C@@H](O)[C@H](O)[C@H]7O)[C@](CO)(C(=O)O)C6CC[C@@]5(C)[C@]3(C)C[C@H]4O)OC[C@H](O)[C@@H]2O)[C@H](O)[C@H](O)[C@H]1O[C@@H]1OC[C@@H](O)[C@H](O[C@@H]2OC[C@](O)(CO)[C@H]2O)[C@H]1O` (stereo partly specified), the outcome in test [1] was “inactive [at 9.52 µM]”. Further, the activity change, negative = inhibition was -2.46% [at 9.73 µM] (inactive) in test [2] and 1.03% [at 11.6 µM] (inactive) in test [3]. Moreover, the activity change, negative = thiol reactive in test [4] was 423% [at 11.5 µM] (inactive). The activity, negative = inhibition in test [5] was 2.55% [at 11.6 µM] (inactive). Moreover, the redox activity (% of DA3003) in test [6] was 8.49% [at 11.5 µM] (inactive).

On to `CC(=O)N1CCN(CCOc2ccc(C3CCN(C4=Nn5c(nnc5C(F)(F)F)CC4)CC3)cc2)CC1`, for which the Potency entry in test [1], in test [2], in test [3], in test [4], in test [5] and in test [6] was “inactive” throughout.

As to `CC1=CC2/C=C(\C)CCC3OC(C)(C)OC3CCC(=O)C23C(=O)NC(CC(C)C)C3C1C` (stereo unspecified), the Potency result in test [1], in test [2], in test [3], in test [4], in test [5] and in test [6] was “inactive” each time.

Regarding `COC(=O)C[C@H]1C(C)(C)[C@H](OC(=O)c2ccccc2)C2CC3=C4CC(=O)O[C@@H](c5ccoc5)[C@]4(C)CCC3[C@@]1(C)C2=O` (stereo partly specified), the Potency entry in test [1], in test [2], in test [3], in test [4], in test [5] and in test [6] was “inactive” in each case.

As for `CCN(Cc1cc(Nc2nc(C)cn3c(-c4cn[nH]c4)cnc23)sn1)C(C)(C)CO`, the Potency result in test [1], in test [2], in test [3], in test [4], in test [5] and in test [6] was “inactive” throughout.

`NC(=O)c1nc(Nc2ccccc2)sc1NC(=O)C1CCCCC1`: the Potency entry in test [1], in test [2], in test [3], in test [5] and in test [6] was “inactive” in each case. Also, in test [4], the Potency was 1.68 µM (active).

In the case of `Cc1ccnc(NC(=O)C(C)c2cccc(C(=O)c3ccccc3)c2)c1` (stereo unspecified), the Potency result in test [1], in test [2], in test [3], in test [4], in test [5] and in test [6] was “inactive” in each case.

For the molecule `C=C1C(=O)O[C@H]2C[C@@H](C)[C@@H]3CCC(=O)[C@@]3(C)C[C@H]12`, the Potency entry in test [1], in test [2], in test [3], in test [4], in test [5] and in test [6] was “inactive” each time.

Turning to `CC(C)CCNC(=O)c1ccc2c(c1)nc(Nc1n[nH]c3ccc(-c4ccccc4OC(F)(F)F)cc13)n2C1CCC(O)CC1` (stereo unspecified), the Potency result in test [1], in test [2], in test [3], in test [5] and in test [6] was “inactive” in each case. In test [4], the Potency is 5.32 µM (active).

For `O=C(NCC1(N2CCN(c3ccccc3)CC2)CCOCC1)c1cccnc1Sc1ccccc1`, the Potency result in test [1], in test [2], in test [3], in test [4], in test [5] and in test [6] was “inactive” throughout.

Take `O=C(Nc1ccccc1)c1ccc(Nc2nnc(-c3ccc(O)cc3)c3ccccc23)cc1`: the Potency result in test [1], in test [2], in test [3], in test [4], in test [5] and in test [6] was “inactive” each time.

With `C=C1C(=O)O[C@@H]2/C=C(\C)CC/C=C(/C=O)[C@H](OC)[C@@H](OC(=O)C(C)C)[C@@H]12`, the Potency result in test [1], in test [2], in test [3], in test [4], in test [5] and in test [6] was “inactive” in each case.

Turning to `Cc1[nH]c2ccccc2c1CCNC(=O)c1cccs1`, the Potency result in test [1], in test [2], in test [3], in test [5] and in test [6] was “inactive” throughout. The Potency in test [4] was 8.44 µM (active).

As for `Cn1c(SCC(=O)N2CCC[C@H]2C(=O)Nc2ccccc2-c2ccccc2)nc2ccccc21`, the Potency entry in test [1], in test [2], in test [3], in test [4], in test [5] and in test [6] was “inactive” each time.

Consider `O=S(=O)(NCc1cccc2ccccc12)c1cc(Cl)c(Oc2cccc(N3CCNCC3)c2)s1`, for which the Potency entry in test [1], in test [2], in test [3], in test [4], in test [5] and in test [6] was “inactive” throughout.

As for `COc1ccc2nc(-c3cc(OC)c(OC)c(OC)c3)cc(C(=O)NCC(=O)Nc3ccc(C(C)=O)cc3)c2c1`, the Potency entry in test [1], in test [2], in test [3], in test [4], in test [5] and in test [6] was “inactive” each time.

For the molecule `O=C(Nc1ccc(Cl)cc1)C1CCCN(C(=O)c2cccc(-c3ccco3)c2)C1` (stereo unspecified), the Potency entry in test [1], in test [2], in test [3], in test [4], in test [5] and in test [6] was “inactive” in each case.

As to `O=C(N[C@H]1CCC[C@H](CO)C1)C1CCN(c2nc3cc(Cl)c(-c4ccc(Cl)cc4)cc3o2)CC1`, the Potency entry in test [1], in test [2], in test [3], in test [4], in test [5] and in test [6] was “inactive” each time.
